Test results reported in PubChem BioAssay AID746 (The Scripps Research Institute Molecular Screening Center, 2007).
Out of some 60,000 compounds screened, about 370 (0.62%) were called active. Many of the other results were omitted from the sample, so actives are more common in it than they were. A number with no mark means an inactive call. No stated cut-off is given here; in the data, active means inhibition above about 17%; inactive means the rest.

Each molecule was assayed against Mitogen-activated protein kinase 10 (Homo sapiens) (UniProt P53779) (assay: JNK3 kinase activity inhibitors, primary screen, biochemical, human, purified enzyme (AID 746;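 further: 0% = DMSO and 100% = reference inhibitor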)). Conditions: HTS, at 8 µM, hits give high values.
Mitogen-activated protein kinase 10 (Homo sapiens), sequence (P53779 whole entry, looked up): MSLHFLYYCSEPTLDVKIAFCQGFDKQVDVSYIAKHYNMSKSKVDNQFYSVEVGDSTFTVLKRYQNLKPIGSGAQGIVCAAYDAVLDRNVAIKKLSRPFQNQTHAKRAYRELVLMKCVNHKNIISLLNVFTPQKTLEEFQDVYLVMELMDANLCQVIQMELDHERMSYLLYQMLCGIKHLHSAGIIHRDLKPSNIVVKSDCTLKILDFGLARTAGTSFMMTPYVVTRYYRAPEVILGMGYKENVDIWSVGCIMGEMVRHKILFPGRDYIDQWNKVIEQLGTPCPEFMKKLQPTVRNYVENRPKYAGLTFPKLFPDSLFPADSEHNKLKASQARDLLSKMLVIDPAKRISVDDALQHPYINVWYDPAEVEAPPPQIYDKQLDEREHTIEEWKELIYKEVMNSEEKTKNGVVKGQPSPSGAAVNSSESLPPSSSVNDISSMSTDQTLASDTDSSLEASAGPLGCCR

Q: `CCOc1ccc(NS(=O)(=O)c2ccc(OCC(=O)NCCCOC)cc2)cc1` was tested. Which inhibition did it give?
A: -5.51%

Q: For `O=S(N1CCCCCC1)C12CC3CC(CC(C3)C1)C2` (configuration not stated), which inhibition is on record?
A: 8.25%

Q: `Cc1ccsc1C(=O)OCC(=O)c1cc(C)n(CC2CCCO2)c1C` (configuration not stated) was tested. Which inhibition did it give?
A: 1.34%

Q: `CC(=O)N1CCN(c2ccc(NCc3ccc(C(C)C)cc3)cc2)CC1` was tested. Which inhibition did it give?
A: -4.46%

Q: Which inhibition does the source give for `O=C(CCN1C(=O)c2ccccc2C1=O)Nc1ccncc1` here?
A: 0.63%

Q: `O=C(NCc1ccco1)c1ccc(CS(=O)(=O)Cc2ccc(F)cc2)o1` was tested. Which inhibition did it give?
A: 2.1%

Q: How did the inhibition turn out when `C=CCNC(=O)CSc1nc2sc(C)c(C)c2c(=O)[nH]1` was run?
A: -0.43%

Q: How did the inhibition turn out when `CCN1CCN(C(=O)CN(C)S(=O)(=O)c2ccc(OC)cc2)CC1` was run?
A: -5.84%

Q: `CCOc1cc2c(cc1OCC)C(C(=O)O)C(c1ccc(OC)c(O)c1)N(C)C2=O` (configuration not stated) was tested. Which inhibition did it give?
A: -0.42%

Q: `NC(=O)c1ccccc1NC(=O)c1ccccc1F` was tested. Which inhibition did it give?
A: 13.4%

Q: For `COC(=O)C(CC(=O)Nc1cc(C)ccc1C)Nc1ccccc1OC` (configuration not stated), which inhibition is on record?
A: -2.33%

Q: Which inhibition does the source give for `CC(=O)c1sc2nc(SCC(=O)N3CCCCC3)[nH]c(=O)c2c1C` here?
A: 19.7% (active)

Q: `CCn1cc(C(=O)N2CCN(C3CCCCC3)CC2)c2cc(OC)c(OC)cc2c1=O` was tested. Which inhibition did it give?
A: -1.36%

Q: `COc1ccc(COC(=O)c2n[nH]c3ccccc23)cc1F` was tested. Which inhibition did it give?
A: 54.8% (active)

Q: Which inhibition does the source give for `O=S(=O)(NCCOc1cccc2cccnc12)c1ccc(F)cc1` here?
A: -0.52%

Q: `O=C(Nc1cccc2cccnc12)c1cccc(N2C(=O)CCC2=O)c1` was tested. Which inhibition did it give?
A: 4.05%

Q: With `CCOc1ccc2nc(N3CCCN(C(=O)Nc4ccccc4C)CC3)c(C#N)cc2c1` as the molecule, how does the inhibition read?
A: 0.49%

Q: With `O=C(CSc1nnc(Cc2ccccc2)n1-c1ccccc1)N1CCOCC1` as the molecule, how does the inhibition read?
A: -3.48%

Q: Which inhibition does the source give for `CCOC(=O)C1CCN(C(=O)Nc2ccc(Cl)cc2)CC1` here?
A: 3.13%

Q: For `O=P(c1cccs1)(c1cccs1)c1cccs1`, which inhibition is on record?
A: -3.85%

Q: `O=C(Nc1cc(C(F)(F)F)ccc1Cl)c1cc(C2CC2)on1` was tested. Which inhibition did it give?
A: 4.08%

Q: How did the inhibition turn out when `COc1ccc(-n2nc3c(c2NC(=O)Cc2cccc(C)c2)CS(=O)C3)cc1` (configuration not stated) was run?
A: 1.83%

Q: Which inhibition does the source give for `CCn1c(SCC(=O)c2ccc(Cl)s2)nnc1-c1cccs1` here?
A: -1.37%

Q: With `CCOC(=O)c1cccc(NC(=O)CCc2c(C)nc3ncnn3c2C)c1` as the molecule, how does the inhibition read?
A: 4.2%

Q: With `Cc1ccsc1CNn1cnnc1SCc1ccccc1F` as the molecule, how does the inhibition read?
A: -1.56%

Q: For `CSc1nsc(SC)c1NC(=O)OC1CCCCC1`, which inhibition is on record?
A: -12%

Q: For `COc1cccc(OCC(=O)Nc2ccccc2C(N)=O)c1`, which inhibition is on record?
A: 26.1% (active)

Q: How did the inhibition turn out when `Cc1ccccc1NC(=O)c1cnn(-c2ccccc2)c1NC(=O)c1ccco1` was run?
A: -3.45%

Q: How did the inhibition turn out when `COc1ccccc1-n1cnc2cc(NS(=O)(=O)c3ccccc3)ccc21` was run?
A: 4.48%

Q: How did the inhibition turn out when `CC1CSc2nnc(CCc3ccccc3)n21` (configuration not stated) was run?
A: 16.5%

Q: For `Cn1cccc1C(=O)Nc1nccs1`, which inhibition is on record?
A: 3.03%

Q: How did the inhibition turn out when `O=C(O)c1cccc2c1C(=O)N(C1CCCCC1)C2` was run?
A: -0.07%

Q: `Nc1nnc(SCCN2C(=O)c3ccccc3S2(=O)=O)s1` was tested. Which inhibition did it give?
A: -1.92%

Q: Which inhibition does the source give for `COc1ccccc1Cc1nc(-c2ccc(C)cc2)no1` here?
A: 4.84%

Q: Which inhibition does the source give for `NC(=O)CCCC1=NS(=O)(=O)c2ccccc2N1` here?
A: 11.7%

Q: For `Cc1ccc(CNC(=O)CCCNC(=O)c2ccc(Cl)cc2)n1C`, which inhibition is on record?
A: 10.2%

Q: With `O=C1c2ccccc2-c2ncnc3c(N4CCOCC4)cc(N4CCOCC4)c1c23` as the molecule, how does the inhibition read?
A: -9.75%

Q: `COC(=O)c1cc(Cl)c(NC(=O)c2ccco2)cc1OC` was tested. Which inhibition did it give?
A: -6.35%

Q: For `O=C(NCCN1CCOCC1)c1c(F)c(F)c(F)c(F)c1F`, which inhibition is on record?
A: 7.3%

Q: Which inhibition does the source give for `Cc1cc(=O)n2c3c(cccc13)CCC2` here?
A: 6.82%

Q: With `CCOc1ccc(C(=O)Nc2ccncc2)cc1` as the molecule, how does the inhibition read?
A: 0.07%

Q: `CCn1nc(C(=O)OCC(=O)N2c3ccccc3CC2C)c2ccccc2c1=O` (configuration not stated) was tested. Which inhibition did it give?
A: 1.01%

Q: With `COc1ccc(NC2CC(=O)N(C)C2=O)cc1` (configuration not stated) as the molecule, how does the inhibition read?
A: -1.99%

Q: `CC(C)COC(=O)C1C2C=CC3(CN(C(C)c4ccc(Br)cc4)C(=O)C13)O2` (configuration not stated) was tested. Which inhibition did it give?
A: -6.16%

Q: How did the inhibition turn out when `CN(C(=O)C1CCOC1)c1nnc(-c2cccnc2)s1` (configuration not stated) was run?
A: -0.13%

Q: `COCCCn1c2nc3ccccc3nc2c2c(=O)n(Cc3ccc(Cl)cc3)c(C)nc21` was tested. Which inhibition did it give?
A: 3.15%

Q: `CCCN1Cc2cccc(C(=O)NCc3ccccc3)c2C1=O` was tested. Which inhibition did it give?
A: 19.8% (active)

Q: With `O=C(CN1CCN(C(=O)c2cccc(F)c2)CC1)Nc1ccccc1F` as the molecule, how does the inhibition read?
A: -3.2%

Q: How did the inhibition turn out when `Fc1ccc(OCc2nn3c(Cn4nnc5ccccc54)nnc3s2)cc1` was run?
A: -2.42%

Q: Which inhibition does the source give for `CC(=O)Oc1ccc(C(=O)Nc2nccs2)cc1` here?
A: 31.3% (active)

Q: `O=C(C1CCN(c2nnc(-n3cccc3)s2)CC1)N1CCc2ccccc2C1` was tested. Which inhibition did it give?
A: -2.74%

Q: `COc1ccc(OC)c(C2N(c3ccccn3)C(=O)C3CCCN32)c1` (configuration not stated) was tested. Which inhibition did it give?
A: 1.09%

Q: How did the inhibition turn out when `COC(=O)c1cccc(NC(=O)CN2CCC(NC(=O)c3cc(OC)c(OC)c(OC)c3)CC2)c1` was run?
A: 79.2% (active)

Q: `CCC1SC2=NCCN2C1(O)c1ccc(Cl)cc1` (configuration not stated) was tested. Which inhibition did it give?
A: -0.2%

Q: `O=C(O)Cc1ccc(NC(=O)C2CCCCC2C(=O)O)cc1` (configuration not stated) was tested. Which inhibition did it give?
A: 3.04%

Q: How did the inhibition turn out when `CCN=C1SC(CC(=O)Nc2ccc(C)cc2)C(=O)N1CC` (configuration not stated) was run?
A: 0.86%

Q: `CCCn1c(SCC(=O)Nc2c(C)cccc2C)nnc1C(C)C` was tested. Which inhibition did it give?
A: -2.91%

Q: `Cc1ccc(Oc2ccc(N)cc2)cc1` was tested. Which inhibition did it give?
A: 6.53%

Q: Which inhibition does the source give for `Oc1c(C(c2cccs2)N2CCN(c3ccc(F)cc3)CC2)sc2ncnn12` (configuration not stated) here?
A: 1.85%

Q: For `CCOC(=O)CSc1nnc(NC(=O)c2cccc(S(=O)(=O)N3CCCCC3)c2)s1`, which inhibition is on record?
A: -2.01%

Q: `COc1ccc(O)c(C=Nc2cc(C)on2)c1` was tested. Which inhibition did it give?
A: 0.04%

Q: How did the inhibition turn out when `OCCCN1c2ccccc2Nc2nnc(-c3ccccc3)cc21` was run?
A: 31.6% (active)

Q: `CCCC(=O)N=c1sc2cccc(F)c2n1C` was tested. Which inhibition did it give?
A: -1.7%

Q: For `C=C(C)Cn1c(N2CCCC2)nc2c1c(=O)[nH]c(=O)n2C`, which inhibition is on record?
A: 2.48%

Q: For `CCOC(=O)c1ccc(Nc2cc(C)nc3nc(C)nn23)cc1`, which inhibition is on record?
A: -10.1%

Q: `Cc1ccc(C(=O)COc2cccc(NC(=O)c3ccco3)c2)cc1` was tested. Which inhibition did it give?
A: 0.83%

Q: `Cc1ccc2c(c1)C(O)(CC(=O)c1cccnc1)C(=O)N2` (configuration not stated) was tested. Which inhibition did it give?
A: 4.44%
